Several values for one entry are separate records, joined by “and”; a condition that tells them apart may be missing. Identical values can stand only once. Where a structure was tested more than once in an assay, its records may differ in their call. Activity calls are given as the source filed them. How the source made its calls: active means hit-call score of the fitted dose curve at least 0.9, where 1 is the maximum; inactive means score below 0.9.
assay: ATG_PXRE_CIS: Attagene CIS-FACTORIAL HepG2 Assay for human Pregnane X Receptor Element (PXRE) (AID 2282957); settings: HepG2 Attagene CIS-FACTORIAL PXRE reporter, mRNA; actives raise or lower the signal
Procedure: ATG_CIS is a cell-based, multiplexed-readout assay that uses HepG2, a human liver cell line, with measurements taken at 24 hours after chemical dosing in a 24-well plate.ATG_PXRE_CIS is one of 52 assay component(s) measured or calculated from the ATG_CIS assay. It is designed to make measurements of mRNA induction, a form of inducible reporter, as detected with fluorescence intensity signals by Reverse transcription polymerase chain reaction (RT-PCR) and Capillary electrophoresis technology.Data from the assay component ATG_PXRE_CIS was analyzed into 1 assay endpoint. This assay endpoint, ATG_PXRE_CIS, was analyzed with bidirectional fitting relative to DMSO as the negative control and baseline of activity. Using a type of inducible reporter, measures of mRNA for gain or loss-of-signal activity can be used to understand the reporter gene at the transcription factor-level as they relate to the gene NR1I2. Furthermore, this assay endpoint can be referred to as a primary readout, because this assay has produced multiple assay endpoints where this one serves a reporter gene function. To generalize the intended target to other relatable targets, this assay endpoint is annotated to the nuclear receptor intended target family, where the subfamily is non-steroidal.
Human liver HepG2 cells are transiently transfected with multiple reporter transcription units (MRTUs) in 6-well plates using FuGene 6 reagent (Roche; 3 ml FuGene/1 mg DNA). The MRTU constructs are regulated by a cis-regulating element (promoter). […] A major difference between the CIS and TRANS system is that in CIS activities of endogenous TFs are measured, whereas the TRANS assay evaluates changes in activities of exogenous, chimeric NR-Gal4 proteins. […] At the end of 24 hour incubation, total RNA was isolated using TriZol reagent (Invitrogen). The isolated RNA is then reverse-transcribed using oligo(dT) primer and Mo-MLV reverse transcriptase (Invitrogen) with DNAse I (Ambion) treatment for 30 min. The one-tenth of the produced cDNA was amplified by PCR using Taq DNA polymerase (Invitrogen) and two reporter sequence-specific primers. The PCR products were fluorescently labeled by primer extension with 6-arboxyfluorescein (6-FAM) 5'-labeled reporter sequence-specific primer (2 min at 95 C, 20 s at 68 C and 10 min at 72 C) and these products were digested with 5U of HpaI (New England Biolabs) for 2h at 37 C. The fragments were purified using Qiaquick PCR columns (Qiagen), analyzed on an ABI 3130xL genetic analyzer (Applied Biosystems) with peak positions identified by using a set of X-rhodamine (ROX)-labeled MapMarker1000 molecular weight standards (BioVentures). The raw capillary electrophoresis data was processed using Attagraph software (Attagene).

| SMILES | outcome | AC50 |
| --- | --- | --- |
| CCOC(=O)c1ccccc1C(=O)OCC | inactive |  |
| CCOP(=S)(OCC)SCS(=O)(=O)CC |  | 11.3 µM (active) |
| Nc1ccc(Cl)cc1 | inactive |  |
| CCOP(=S)(Oc1ccc([N+](=O)[O-])cc1)c1ccccc1 (stereo not given) |  | 1.22 µM (active) |
| CCCCCCCc1ccc(O)cc1 | inactive | 8.05 µM (active) and 14.2 µM (active) and 16.6 µM (active) |
| CC(C)(C)N(NC(=O)c1ccc(Cl)cc1)C(=O)c1ccccc1 |  | 4.36 µM (active) |
| CCCCC(CC)COP(=O)(Oc1ccccc1)Oc1ccccc1 (stereo not given) |  | 0.516 µM (active) |
| COC(=O)C(F)(F)C(F)(F)OC(F)(C(F)(F)F)C(F)(F)OC(F)=C(F)F (stereo not given) |  | 4.84 µM (active) and 15.2 µM (active) and 5.55 µM (active) |
| N#Cc1ccc(O)cc1 | inactive |  |
| CCCN(CCC)c1c([N+](=O)[O-])cc(C(C)C)cc1[N+](=O)[O-] |  | 1.08 µM (active) |
| OCC1CO1 (stereo not given) | inactive |  |
| CCN(CC)c1ccccc1 | inactive |  |
| O=C(O)C=CC(F)(C(F)(F)F)C(F)(F)F | inactive |  |
| ClC1=C(Cl)C2(Cl)C3C(Cl)C(Cl)CC3C1(Cl)C2(Cl)Cl (stereo not given) |  | 2.38 µM (active) |
| O=C(O)C(F)(F)OC(F)(F)C(F)(F)OC(F)(F)F | inactive |  |
| c1ccc(OP(Oc2ccccc2)Oc2ccccc2)cc1 |  | 39.7 µM (active) |
| O=[N+]([O-])c1ccc(Cl)c(Cl)c1 |  | 49.2 µM (active) |
| Nc1ccc([N+](=O)[O-])cc1Cl |  | 67.3 µM (active) |
| O=P(Oc1ccccc1)(Oc1ccccc1)Oc1ccccc1 |  | 8.63 µM (active) |

| SMILES | outcome | AC50 |
| --- | --- | --- |
| Nc1ccc(Sc2ccc(N)cc2)cc1 |  | 41.2 µM (active) |
| CCOc1ccc(C(C)(C)COCc2cccc(Oc3ccccc3)c2)cc1 |  | 1.93 µM (active) |
| CC(=O)CCc1ccc2c(c1)OCO2 |  | 27.9 µM (active) |
| CCCCN(CC)C(=O)SCCC |  | 25.9 µM (active) |
| CCCCOCCOP(=O)(OCCOCCCC)OCCOCCCC |  | 1.04 µM (active) and 62.9 µM (active) |
| O=C(O)CF | inactive | 100 µM (active) |
| C=CC(=O)OCC(CC)(COC(=O)C=C)COC(=O)C=C | inactive |  |
| CC1(C)CN=C(NN=C(/C=C/c2ccc(C(F)(F)F)cc2)/C=C/c2ccc(C(F)(F)F)cc2)NC1 |  | 4.77 µM (active) |
| N#Cc1c(-c2ccc(Cl)cc2)[nH]c(C(F)(F)F)c1Br |  | 2.6 µM (active) |
| c1ccc2c(c1)sc1ccccc12 | inactive |  |
| CC(C)(C)c1ccc(O)cc1 |  | 26 µM (active) |
| O=S(=O)(F)C(F)(F)C(F)(F)C(F)(F)C(F)(F)C(F)(F)C(F)(F)C(F)(F)C(F)(F)F | inactive |  |
| CCOP(=S)(NC(C)C)Oc1ccccc1C(=O)OC(C)C (stereo not given) |  | 0.699 µM (active) |
| O=S(=O)(c1ccc(O)cc1)c1ccc(O)cc1 |  | 35.9 µM (active) |
| CC1=C(C(=O)Nc2ccccc2)S(=O)(=O)CCO1 |  | 5.02 µM (active) |
| CC(C)Nc1ccc(Nc2ccccc2)cc1 |  | 1.97 µM (active) |
| FC(F)(F)C(F)(C(F)(F)F)C(F)(F)C(F)(F)CC1CO1 (stereo not given) | inactive |  |
| O=C(O)C(F)(F)OC(F)(F)C(F)(F)OC(F)(F)C(=O)O | inactive |  |
| c1nc[nH]n1 |  | 59.3 µM (active) |
